Source: PubChem BioAssay (NCI)
The panel holds about 79,000 compounds, 15% with a hit somewhere; the sample as a whole holds those more often. A number with no mark means an inactive call. The source made the active and inactive calls. Cut-off read from the data, not from the text of the source: active = growth inhibition above about 70%; inactive = the rest.

Assay: NCI Yeast Anticancer Drug Screen. Data for the sgs1 mgt1 strain (AID 161);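 note: 0% = growth of cultures given vehicle only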
Settings: S. cerevisiae sgs1 mgt1 strain, at 50.0 µM, active compounds read high
Summary of the method: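 Test agents were incubated with a DNA-repair-mutant yeast strain. Growth was then read and compared against vehicle-treated controls.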
`Cc1cc(C)c2ccc(NN=O)nc2n1` showed a growth inhibition of 18.9%. `C1CCSCCCCCSCCCCCSCCCCCSCC1` gave a growth inhibition of -4.2%. With `CC(=O)N(CN1C(=O)CCC1C(=O)O)c1ccccc1` (stereo not drawn) the growth inhibition was -8.5%. Compound `Cc1ccc(CN2CCOCC2)c(O)c1` has a growth inhibition of -0.65%. With `CC1CCC/C1=C(/I)C(=O)c1ccccc1` (stereo not drawn) the growth inhibition was 24.6%. Compound `CN1CCCC2C3=CC=C4CC(O)CCC4(C)C3CCC21C` (stereo not drawn) has a growth inhibition of 34.9%. In the case of `O=c1c2c(oc3cc(OCC4CO4)ccc13)CCC2` (stereo not drawn), the growth inhibition is reported as -28.2%. `COc1cc(/C=C/C=C2\CCC/C(=C\C=C\c3ccc(O)c(OC)c3)C2=O)ccc1O` showed a growth inhibition of 11.2%. `O=CN/C=C\c1cc(O)ccc1O` showed a growth inhibition of -2.6%. With `O=C1NC(=O)N2CCCOC2C1c1ccccc1` (stereo not drawn) the growth inhibition was 0.4%. For `C=CCC(C)C(=O)NNC(=O)C(C)CC=C` (stereo not drawn), the growth inhibition was -1.85%.

Assay: NCI Yeast Anticancer Drug Screen. Data for the cln2 rad14 strain (AID 165);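 note: 0% = growth equal to vehicle treated cultures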
Settings: S. cerevisiae cln2 rad14 strain, at 50.0 µM, active compounds read high
Summary of the method: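 Compounds are applied to the cln2 rad14 yeast strain, and growth is then compared with that of vehicle-treated cultures to give inhibition.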
Work on `O=C1C(O)CCN1C1CCCCC1` (stereo not drawn) yielded a growth inhibition of -2.85%. Work on `C[P+](C)(C)c1ccccc1` yielded a growth inhibition of -22.2%. `Cc1nc2c(SCc3ccccc3)ncnc2o1` showed a growth inhibition of 22.8%. `BrC1(C2(Br)N(c3ccccc3)CCN2c2ccccc2)N(c2ccccc2)CCN1c1ccccc1` gave a growth inhibition of 10.2%. In the case of `CCOC(=O)C(F)(F)C(F)(F)C(F)(F)F`, the growth inhibition is reported as 10.9%. With `CC(=O)Nc1nc(NC(C)=O)c2nc(C)cnc2n1` the growth inhibition was 24.4%. Work on `CCOC(=O)NC(=O)c1cn(CC(=O)NCC(=O)NCC(=O)N2CCN(CCn3c(C)nc(C(N)=O)c3N)CC2)c(=O)[nH]c1=O` yielded a growth inhibition of -18.8%. Compound `Cc1cc(C)[n+]([O-])c(C)c1` has a growth inhibition of -8.6%. For `CCN(CC)c1c(C)nnn1C1OC(COC(C)=O)C(OC(C)=O)C(OC(C)=O)C1OC(C)=O` (stereo not drawn), the growth inhibition was 3.15%. `C[Si](C)(/C(=C/COCc1ccccc1)CCOC1CCCCO1)c1ccccc1` (stereo not drawn) showed a growth inhibition of -10.9%. `N#Cc1cnsc1` showed a growth inhibition of 3.55%. In the case of `O=[N+]([O-])c1ccc(N/N=C/c2ccccn2)nc1`, the growth inhibition is reported as -7.7%. `COC(=O)CCC(=O)NC1=C(NCc2ccccc2)C(=O)c2ccccc2C1=O` showed a growth inhibition of 36%. Work on `CC1=CC(OC2CCCCO2)CC(C)(C)C1` (stereo not drawn) yielded a growth inhibition of -16.4%. `CCCCN(CCCC)CC(O)c1cc2ccc(Cl)cc2nc1-c1ccc(Cl)cc1` (stereo not drawn) gave a growth inhibition of 8.35%. `COC(=O)NC(Nc1ccc(Cl)cc1Cl)(C(F)(F)F)C(F)(F)F` gave a growth inhibition of 20.6%. For `S=c1c2ccccc2c(=S)n2n1CC=CC2`, the growth inhibition was 0%. For `CCCCCCCCCCCCCCC[N+](C)(C)C`, the growth inhibition was 99.2% (active). Compound `CC(=O)NNc1nc(C)c(C(/C=C/c2ccc(Cl)cc2)=N\NS(=O)(=O)c2ccc(C)cc2)s1` has a growth inhibition of 23.2%. `NCC(=O)Nc1ccc(C(=O)O)cc1` gave a growth inhibition of 4.6%. Compound `C=C1CCC2[C@@H](CCC3[C@]2(C)CCC[C@]3(C)C(=O)OC)[C@@H]1CC=O` (stereo partly drawn) has a growth inhibition of 23.4%. For `COc1ccc(C2=CCCCc3cc(O)c(OC)cc32)cc1`, the growth inhibition was 79.8% (active). `CNC(=O)OCc1c(COC(=O)NC)c(-c2ccc(S(=O)(=O)c3ccccc3)cc2)n(C)c1C` gave a growth inhibition of -2.7%. `O=C1CC=NC(=S)N1` gave a growth inhibition of 7.95%. `N#C/C(=C1/Sc2c(nc[nH]c2=O)N1c1ccccc1)c1nc2ccccc2[nH]1` showed a growth inhibition of -8.1%. In the case of `C=C1C(=O)OC2C1C(OC(=O)/C(C)=C/C)CC1(C)C(=O)CCC(=C)C21` (stereo not drawn), the growth inhibition is reported as 44.1%. In the case of `O=C1OCCC1n1cc(F)c(=O)[nH]c1=O` (stereo not drawn), the growth inhibition is reported as -39%. In the case of `CCC(C)(CC)OC(=O)c1ccc([N+](=O)[O-])cc1`, the growth inhibition is reported as -7.4%. In the case of `C/C=C(\C)C(=O)OC1C2C(C)=CC(=O)C(O)C2(C)C2C3(O)OCC24C1OC(=O)C(OC(C)=O)C4C(C)C3O` (stereo not drawn), the growth inhibition is reported as 91.8% (active). In the case of `Cc1cc(C)c2ccc(NN=O)nc2n1`, the growth inhibition is reported as 19.1%. Work on `C1CCSCCCCCSCCCCCSCCCCCSCC1` yielded a growth inhibition of -3.15%. Compound `CC(=O)N(CN1C(=O)CCC1C(=O)O)c1ccccc1` (stereo not drawn) has a growth inhibition of 1.55%. Work on `Cc1ccc(CN2CCOCC2)c(O)c1` yielded a growth inhibition of -0.1%. Compound `CC1CCC/C1=C(/I)C(=O)c1ccccc1` (stereo not drawn) has a growth inhibition of 7.85%. `CN1CCCC2C3=CC=C4CC(O)CCC4(C)C3CCC21C` (stereo not drawn) showed a growth inhibition of 14.5%. `O=c1c2c(oc3cc(OCC4CO4)ccc13)CCC2` (stereo not drawn) showed a growth inhibition of -24.9%. Compound `COc1cc(/C=C/C=C2\CCC/C(=C\C=C\c3ccc(O)c(OC)c3)C2=O)ccc1O` has a growth inhibition of 19.3%.
